Source: PubChem
TPT1 inh – C. albicans TPT1 enzyme inhibition | recombinant caTPT1, FP RNA substrate dephosphorylation | inhibition, % at 5 µM | 300,000 tested, 0.81% active | AID 1962;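 active means inhibition above the mean of all tested compounds plus 3 SD, set per screening campaign, cut at about 24% in these data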;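 further: plate controls were DMSO alone for no effect and ferristatin control at 100 nM for full effect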
WT yeast gro inh – growth inhibition of WT yeast, mitochondrial fusion screen; 190,000 tested, 2.1% active; inhibition, % at 10 µM; AID 1362; mitochondrial fusion phenotypic screen, WT strain; in the data active means inhibition above about 58%; tested in S. cerevisiae
SKKanGAS inh – SKKanGAS growth inhibition | S. pyogenes SKKanGAS, kanamycin growth, BacTiter-Glo, 6 h | 300,000 tested, 1.3% active | AID 1662 | inhibition, % at 7.5 µM;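 active means mean replicate score, as percent of positive control median, at least 50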;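 further: strain carries kanamycin resistance gene driven by streptokinase promoter and grows in 40 µg/ml kanamycin; loss of luminescence reflects streptokinase promoter inhibition or plain growth inhibition; 0% = median of DMSO wells and 100% = positive control at its reference dose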
Rtt109 Vps75 – inhibitors of Candida albicans Rtt109/Vps75 histone acetyltransferase; 330,000 tested, 0.16% active; inhibition, % at 34.9 µM; purified Rtt109/Vps75, ThioGlo CoA-SH fluorescence, 4 h; Q5AAJ8; AID 540336;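 active means inhibition of at least 50% in every replicate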
Target sequence (Q5AAJ8 whole entry, looked up): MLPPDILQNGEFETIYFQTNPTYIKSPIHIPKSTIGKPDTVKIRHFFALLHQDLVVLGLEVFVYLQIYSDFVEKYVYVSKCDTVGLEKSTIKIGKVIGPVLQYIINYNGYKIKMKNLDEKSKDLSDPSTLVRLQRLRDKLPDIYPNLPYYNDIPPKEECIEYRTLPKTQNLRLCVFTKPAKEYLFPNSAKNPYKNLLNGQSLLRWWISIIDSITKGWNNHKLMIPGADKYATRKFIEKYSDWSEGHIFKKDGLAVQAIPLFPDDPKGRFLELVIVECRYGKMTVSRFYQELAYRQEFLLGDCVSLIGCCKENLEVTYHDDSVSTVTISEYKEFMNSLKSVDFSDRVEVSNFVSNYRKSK
Platelet DG rel – modulates dense granule release in human platelets | human platelet-rich plasma, SFLLRN dense granule ATP release, luminescence | inhibition, %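 (compounds screened at 7.5 µM in platelet-rich plasma)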 | 300,000 tested, 0.22% active;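 active means mean replicate score, as percent of positive control, at or above 50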
PHOSPHO1 inh – blocks human PHOSPHO1 phosphatase activity; Q8TCT1; inhibition, % at 13.3 µM; 290,000 tested, 1.1% active; recombinant PHOSPHO1, absorbance phosphatase assay; in the data active means inhibition above about 60%
Active calls of the source: *; . = no result shown. Shown are actives, neighbours in structure and some others; about 3.9% of the full set was active somewhere.

SMILES | TPT1 inh | WT yeast gro inh | SKKanGAS inh | Rtt109 Vps75 | Platelet DG rel | PHOSPHO1 inh
C=CCSc1nnc(-c2cccc3ccccc23)o1 | . | . | . | 0.3 | . | .
O=C(COC(=O)COc1ccc(Br)cc1)Nc1ccc2c(c1)OCCO2 | . | . | . | 4.4 | . | .
c1ccc(Nc2nc3ccccc3o2)cc1 | 0.6 | 17.9 | 8.0 | -3.0 | 4.6 | 17.1
CCOC(=O)C1=C(C)C(c2cccc(Oc3ccccc3)c2)NC(=S)N1 (stereo not drawn) | 0.9 | 66.0* | -5.7 | 11.7 | -5.4 | 6.9
COc1ccc(S(=O)(=O)NCC2CCCN(Cc3ccc(OC)cc3F)C2)cc1 (stereo not drawn) | -1.0 | . | 81.7* | 2.4 | -1.0 | 31.3
CCc1cc2c(=O)c(-c3cscn3)coc2cc1O | 0.5 | 69.0* | -3.2 | -7.6 | -5.0 | 7.3
O=C(CNC(=O)c1ccc(Br)o1)NC1CCCCCC1 | 0.8 | . | 13.1 | -2.0 | -61.7 | .
Cn1c(C(=O)N2CCCC(Nc3ccc(F)cc3)C2)cc2ccccc21 (stereo not drawn) | 2.4 | . | -0.1 | 1.7 | -9.8 | 44.5
O=C(CSc1nnc(-c2ccccc2F)o1)Nc1ccc(N2CCOCC2)cc1 | . | . | . | 1.0 | . | .
COc1ccc(C(=NNc2ccccc2C(=O)O)c2ccc(OC)cc2)cc1 | -3.8 | 81.5* | 18.2 | -9.0 | 1.0 | 2.4
Cc1ccc(Cc2cnc(N3C(=N)SC(c4ccccc4)C3=O)s2)cc1 (stereo not drawn) | -0.8 | 26.1 | 103.5* | 2.8 | -1.6 | -13.9
Cc1ccc(S(=O)(=O)Oc2ccccc2/C=C2\SC(=O)NC2=O)cc1 | 3.6 | -10.3 | 8.0 | 27.3 | 2.9 | 36.7
COc1ccc(C(=O)Nc2ccnn2C2CCN(C(C)CSC)CC2)cc1 (stereo not drawn) | -5.3 | . | 9.0 | 4.2 | 1.7 | 39.5
COc1ccc(-c2nc(CS(=O)CC(=O)NC3CCCCCC3)c(C)o2)cc1 (stereo not drawn) | 1.9 | . | 11.5 | -0.7 | -4.2 | 64.9*
CN(C)/C=C(\C#N)S(=O)(=O)c1ccccc1 | 0.1 | -7.2 | 9.6 | -2.2 | 11.6 | 46.6
CSc1nc2ccc(NS(=O)(=O)c3cccc(Cl)c3Cl)cc2s1 | -0.7 | 80.8* | 17.7 | 0.3 | 10.0 | 4.1
Cc1nn(C)c(Cl)c1CN1CCCC(C(=O)Nc2ccc(-c3cscn3)cc2)C1 (stereo not drawn) | -0.3 | . | 50.1* | 3.7 | -15.0 | 12.6
CC12CC3(C)CC(C)(C1)CC(C(=O)NC1=NCCS1)(C2)C3 | 2.1 | . | 84.4* | -19.0 | -1.3 | .
Cc1ccc(NC(=O)CCN2C(=O)C3CCCCC3C2=O)cc1[N+](=O)[O-] (stereo not drawn) | 1.2 | . | -7.4 | -1.4 | -23.7 | .
CCCCN(C(=O)c1ccc2c(c1)OCCO2)c1c(N)n(CC(C)C)c(=O)[nH]c1=O | -2.2 | . | 11.2 | 1.5 | 2.2 | .
CCOC(=O)C1CCN(C(=O)COc2ccc(S(=O)(=O)N3CCOCC3)cc2C)CC1 | 1.0 | . | 0.2 | -1.9 | 2.9 | 28.0
COCCN(C(=S)Nc1cc(C)cc(C)c1)C(C)c1cccs1 (stereo not drawn) | -0.1 | 15.4 | 9.1 | -0.5 | -4.1 | -12.4
Cc1ccnc(NC(=O)c2cccc(S(=O)(=O)N3CCCc4ccccc43)c2)c1 | 0.5 | . | -0.7 | -8.5 | -7.4 | .
C=CC[C@H](CC(=O)NCCO)C(=O)NCCOC(=O)[C@@H](CC=C)CC(=O)OC(C)(C)C | . | . | . | -3.7 | . | .
COc1ccc(C(=O)NNC2=C(C(=O)C(F)(F)F)CCC2)cc1 | -3.1 | . | 5.4 | 0.9 | -8.3 | 5.5
SMILES | TPT1 inh | WT yeast gro inh | SKKanGAS inh | Rtt109 Vps75 | Platelet DG rel | PHOSPHO1 inh
O=c1cc2c(nn1Cc1ccc(Cl)cc1)-c1ccccc1CC2 | 1.0 | 59.5* | 47.5 | 1.4 | 3.8 | 11.3
O=C(c1ccc(N2CCOCC2)c([N+](=O)[O-])c1)N1CCCCC1 | -3.0 | . | 2.1 | -5.1 | 41.7 | 74.0*
CN1CCN(S(=O)(=O)c2ccc(N3CCN(C(c4ccccc4)c4ccccc4)CC3)nc2)CC1 | 1.5 | 69.2* | -0.6 | -1.3 | 0.5 | 33.9
O=C1NN(c2ccc(F)c(Cl)c2)C(=O)/C1=C\c1cccc(OC(=O)c2cccs2)c1 | 1.5 | 32.1 | 34.2 | 84.3* | 15.7 | 0.3
C=CC(=O)N(CCC)C(c1ccccc1)c1ccccc1OC (stereo not drawn) | -0.1 | . | -4.2 | 6.5 | -1.2 | .
COc1ccc2cc(C(=O)N3CCC(Cc4ccccc4)CC3)[nH]c2c1 | -0.2 | . | 1.0 | -1.1 | -6.6 | 21.6
Cc1nn(-c2nc3ccccc3[nH]2)c(N)c1-c1ccccc1 | -0.6 | 72.3* | 86.5* | -4.0 | . | 4.9
COc1cccc(C(=O)NC(=S)N2c3ccccc3CC2C)c1OC (stereo not drawn) | -1.3 | . | -3.5 | 1.6 | -2.1 | 0.0
FC(F)(F)c1ccccc1/C=N/n1c(C2CCCCC2)n[nH]c1=S | -0.9 | . | 56.0* | -0.1 | -2.1 | -110.7
